Results on 48 compounds are retold here after PubChem BioAssay AID1851 (National Center for Advancing Translational Sciences (NCATS), 2009).

The whole screen tested about 16,000 compounds, of which about 5,700 (36%) were called active. Inconclusive results (about 24%) are left out. This is one part of the list. A number with no mark means an inactive call. Calls follow the shape of the dose curve; as a rule, active = well fitted curve in the direction sought with a large enough effect; inconclusive = small, poorly fitted or top-dose-only effect, or effect the other way; inactive = no such curve, though single readings can be large or run the other way.

For orientation: AC50 means the concentration giving half of the maximal activity seen.
% is scaled to controls: 0 for no effect and ±100 for the full control effect.

For this test, the target named is Cytochrome P450 1A2 (Homo sapiens) (UniProt P05177). The experiment in a line: Cytochrome panel assay with activity outcomes. As to conditions: recombinant CYP, pro-luciferin dealkylation, luminescence, p450-cyp1a2; series mostly up to 57.1 µM; activity, negative = inhibition: at the top concentration.
Cytochrome P450 1A2 (Homo sapiens), sequence (P05177 whole entry, looked up): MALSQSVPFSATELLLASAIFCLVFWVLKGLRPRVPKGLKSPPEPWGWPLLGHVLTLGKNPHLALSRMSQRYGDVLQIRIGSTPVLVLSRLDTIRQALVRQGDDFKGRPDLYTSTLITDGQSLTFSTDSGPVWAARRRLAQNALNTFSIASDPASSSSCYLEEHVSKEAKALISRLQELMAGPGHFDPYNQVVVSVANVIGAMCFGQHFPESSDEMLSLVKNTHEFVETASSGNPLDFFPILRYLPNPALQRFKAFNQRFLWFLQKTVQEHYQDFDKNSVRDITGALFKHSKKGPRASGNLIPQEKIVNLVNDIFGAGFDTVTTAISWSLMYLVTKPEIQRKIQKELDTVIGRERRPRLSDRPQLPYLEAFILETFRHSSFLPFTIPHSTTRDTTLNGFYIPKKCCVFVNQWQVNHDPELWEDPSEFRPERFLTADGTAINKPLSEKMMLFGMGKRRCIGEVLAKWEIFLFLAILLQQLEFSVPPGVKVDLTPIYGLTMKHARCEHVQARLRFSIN
For `O=C1CC(c2cccs2)c2cc3c(cc2N1)OCO3` (stereo not drawn), the AC50 is 0.631 µM (active).
For `CCCCNC(=O)NS(=O)(=O)c1ccc(C(=O)OC(C)C)o1`, the “activity, negative = inhibition” value is -8.46%.
On to `Cc1ccc2nc(NC(=O)CSCC(=O)OCC(=O)c3ccc(Br)cc3)sc2c1`, for which the AC50 was 8.91 µM (active).
Turning to `Nc1cc(C(=O)O)[nH]c(=O)n1`, the activity, negative = inhibition is -6.95% [at 11.4 µM].
On to `COc1ccc(Cc2c(N)nc(N)nc2N)cc1`, for which the “activity, negative = inhibition” value is -7.11%.
Take `O=C(Nc1cccc(F)c1)N1CCC2(CCNCC2)CC1`: the “activity, negative = inhibition” value was 11.5%.
For the compound `CCCCNCCOCCSc1ccc(Cl)cc1`, the AC50 is 12.6 µM (active).
For `CSc1ccc2c(c1)N(CC[C@H]1CCCCN1C)c1ccccc1S2`, the AC50 is 7.94 µM (active).
Regarding `CCOC(=O)c1ccc(S(=O)(=O)N2CCN(C)CC2)cc1`, the “activity, negative = inhibition” value was -6.34%.
As for `NC(=O)C(=O)O`, the “activity, negative = inhibition” value was 0.732%.
Take `CN(C)CCCN1c2ccc3ccccc3c2Sc2cccc(Cl)c21`: the AC50 is 1 µM (active).
With `O=C(Nc1cccc(-c2nc3ccccc3s2)c1)c1ccc2c(c1)OCO2`, the AC50 is 2 µM (active).
As to `COc1ccc(-n2c(C)n[nH]c2=O)cc1`, the “activity, negative = inhibition” value is -1.01%.
In the case of `COc1ccccc1-c1ccc2ncnc(N3CCN(C)CC3)c2c1`, the AC50 is 3.16 µM (active).
For the compound `CC1=C(C#N)C(NC(=O)C2CCCCC2)(C(F)(F)F)C(=O)N1` (stereo not drawn), the “activity, negative = inhibition” value is -19.3%.
Turning to `COC(=O)N1CCC2(CCN(C(=O)Nc3ccccc3)CC2)CC1`, the “activity, negative = inhibition” value is -5.21%.
`Cc1cc(Oc2ccccc2)nc(NCc2ccccc2)n1`: the AC50 is 12.6 µM (active).
Take `CC(NC(=O)OCc1ccccc1)C(=O)NCC1CCCO1` (stereo not drawn): the AC50 was 12.6 µM (active).
Take `COc1ccc(CNc2ccnc(-c3ccc4c(c3)OCO4)n2)c(OC)c1`: the AC50 is 1.26 µM (active).
Same read-out and setting: to `c1cc2c(cc1C1CCCCC1)c1c3n2CCN[C@H]3CCC1` belongs 15.8 µM (active); to `Nc1nc(Br)c2c(F)cccc2c1-c1ccc(F)cc1`, 1.26 µM (active).
Take `COC(=O)[C@H](Cc1ccccc1)NC(=O)N1CCN(Cc2ccccc2)CC1`: the “activity, negative = inhibition” value is -17.5%.
In the case of `CCCCN(CC)S(=O)(=O)c1ccc(C(=O)Nc2nnc(CSC)o2)cc1`, the “activity, negative = inhibition” value is -27.9%.
As for `NC(=O)Nn1c(CCC(=O)O)ccc1-c1ccc(F)cc1`, the “activity, negative = inhibition” value is 7.9%.
Turning to `O=C1C[C@@H](O)[C@@H](O)[C@@H]2[C@H]3C(=O)N(c4ccc(F)cc4F)C(=O)[C@@H]3CC[C@H]12`, the activity, negative = inhibition is 8.95% [at 11.4 µM].
Consider `C[N+](C)(C)CCO`, for which the “activity, negative = inhibition” value is -2.79%.
On to `CC1(C)C(=O)NC2=C1C(=O)C(=O)c1ccccc12`, for which the AC50 was 3.16 µM (active).
Regarding `COc1ccc(CNC(C)(C)C)cc1Cl`, the “activity, negative = inhibition” value was 4.33%.
`COc1ccc(/C=N/NC(=O)CCCC(=O)NC2CCCCC2)cc1`: the AC50 was 11.2 µM (active).
Same read-out and setting: to `CCCC/C=C/C(NC(=O)c1ccco1)c1ccccc1` (stereo not drawn) belongs 5.01 µM (active); to `CC(=O)NCCNc1nc(-c2ccccc2C(F)(F)F)nc2ccccc12`, 15.8 µM (active).
`COc1ccc(C2N=C(N)N=C(N)N2c2ccccc2OC)cc1OC` (stereo not drawn): the “activity, negative = inhibition” value was 1.06%.
On the same count and under the same terms, to `Cc1ccc(-n2c3c(c(=O)[nH]c2=O)C(NS(=O)(=O)c2ccc(C)cc2)(C(F)(F)F)C(=O)N3)cc1` (stereo not drawn) belongs -2.02%.
For `CCc1c(C)c(C#N)c2nc3ccccc3n2c1Nc1c(C)n(C)n(-c2ccccc2)c1=O`, the “activity, negative = inhibition” value is -20.2%.
For the compound `O=C1O[C@H](CN2CCOCC2)CN1/N=C\c1ccc([N+](=O)[O-])o1`, the “activity, negative = inhibition” value is -16.3% [at 25.6 µM].
On the same count and under the same terms, to `CCC(C)C(NC(=O)OCc1ccccc1)C(=O)OCN1C(=O)c2ccccc2C1=O` (stereo not drawn) belongs -13.3%.
In the case of `Cc1cccc(CN(C)CCc2ccccn2)c1`, the “activity, negative = inhibition” value is -8.65%.
`CN(C)C(=O)c1ccc(-c2ccc3ncnc(Nc4ccc(F)cc4)c3c2)cc1`: the AC50 was 20 µM (active).
Consider `CN(C)c1ccc(-c2cncnc2-n2ccnc2)cc1`, for which the AC50 was 2.51 µM (active).
`Cc1sc(N)c(C(=O)c2cccc(C(F)(F)F)c2)c1C`: the AC50 was 15.8 µM (active).
With `CCCCC(=O)Nc1ccc(C(=O)NNC(=O)CCc2ccccc2)cc1`, the “activity, negative = inhibition” value is 0.428%.
In the case of `CN(C/C=C\c1ccccc1)Cc1cccc2ccccc12`, the AC50 was 2 µM (active).
As to `O=C(COc1ccc(Br)cc1)N1CCC(c2ccccc2)C1` (stereo not drawn), the AC50 is 3.16 µM (active).
For `C[C@@H]1NC(=O)[C@@H](C)COC(=O)[C@H](C)NC(=O)[C@@H](C)COC1=O`, the activity, negative = inhibition is 0.211% [at 11.4 µM].
`COc1cccc(N=c2oc3c(C)ncc(CO)c3cc2C(N)=O)c1`: the AC50 was 4.47 µM (active).
As to `c1ccc(-c2nc3ccccc3o2)nc1`, the AC50 was 0.501 µM (active).
The same measure, in the same setting: to `Cc1ccc(OCC(O)CNC(=O)c2ccccc2C(=O)O)cc1` (stereo not drawn) belongs 14.1 µM (active).
Turning to `Nc1nc(N)c2[nH]cnc2n1` (tested in a mixture with another compound), the activity, negative = inhibition is -5.45% [at 2.29 µM].
